In PubChem BioAssay (NCI):
About 83,000 compounds went through this panel and 20% of them were active in at least one assay; those are over-represented in the sample as a whole.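 Treatment: one concentration, 48 hours, 96-well format. Scoring: percent growth, with anything below 10 considered active.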 Values without a mark were called inactive. Activity calls are given as the source filed them.

Each compound was assayed on ACHN renal (assay: NCI-60 one-dose screen, 48 h (100 = growth as untreated, 0 = no growth, -100 = all killed)). Conditions: 10 µM unless noted.
Description: Growth inhibition of the ACHN human tumor cell line is measured as a screen for anti-cancer activity. Cells are grown in 96 well plates and exposed to the test compound for 48 hours. Compounds are tested at a single concentration, which is 10^-5 M for most compounds. The reported endpoint is percent growth (GI% or GIPRCNT), where numbers from 0 - 100% represent growth inhibition, and numbers from -100% - 0 represent cell death. For example, a value of 40 represents 60% growth inhibition. A value of 0 means no net growth occurred over the course of the experiment. A value of -40 indicates 40% of cells at the beginning of the experiment died by the end of the experiment. A value of -100 means all cells are dead at the end of the experiment.
NCI-60 Human Tumor Cell Lines Screen was performed using the standard one-dose NCI protocol, which is described in more detail at https://dtp.cancer.gov/discovery_development/nci-60/default.htm.
Compounds with GIPRCNT values below 10 were considered active. Activity score was based on GIPRCNT using the following formula: […]
Score is 0 for GIPRCNT values of 100 or above, 50 for GIPRCNT values of 0, and 100 for GIPRCNT values of -100.
For `C=C1C(=O)O[C@@H]2C[C@@H](C)CCC(=O)[C@](C)(OC(C)=O)C[C@H](OC(=O)/C(C)=C\C)[C@@H]12`, the growth was 41.9%. For `CCNC(=O)Oc1ccc(/C(=C(/C)c2ccc(Cl)cc2)c2ccc(OCCN(C)C)cc2)cc1`, the growth was 91.4%. For `COc1cc2c3c(n(CCCN4CCCC4)c(=O)c2cc1OC)-c1cc2c(cc1C3=O)OCO2`, the growth was 55.6%. `O=C(CN1CCN(c2cc(=O)n(-c3ccccc3)c3ccccc23)CC1)Nc1ccc([N+](=O)[O-])cc1` was tested, and the growth was 87%. With `C/C(=C(/c1ccc(O)cc1)c1ccc(OCCN2CCCC2)cc1)c1ccc(Cl)cc1` the growth was 33.7%. With `CCCCCCNC(=O)Oc1ccc(/C(=C(/C)c2ccc(Cl)cc2)c2ccc(OCCN3CCCC3)cc2)cc1` the growth was 37.5%. With `CN(C)c1ncc(/C=C2\SC(=S)N(Cc3ccccc3Cl)C2=O)s1` the growth was 76.2%. For `COc1ccc([C@@H]2[C@@H](O)C(=O)N2c2cc(OC)c(OC)c(OC)c2)cc1`, the growth was 26.8%. With `COc1ccc(OC)c([C@H]2c3[nH]c4ccccc4c3C[C@H]3C(=O)N(CCCCCCC(=O)NO)CC(=O)N23)c1` the growth was 94.2%. For `NNC(=O)c1sc2nc(-c3cnccn3)cc(-c3cccs3)c2c1N`, the growth was 95.4%. `CN1CCN(c2ccc3c(c2)nc(NNC(=O)c2ccncn2)c2cccn23)CC1` showed a growth of 12.5%. Work on `C#Cc1ccc(NC(=O)c2ccc(/C=C/C(=O)c3nccn3C)cc2)c(F)c1` yielded a growth of 37.7%. `CCOC(=O)c1c(Nc2ccccc2)nn2c(-c3ccc(Br)cc3)ccnc12` was tested, and the growth was 34%. `CCOC(=O)/C(F)=C/C1CC1CCc1cccc(C(F)(F)F)c1` (stereo not given) was tested, and the growth was 100%. Compound `COc1cc2cc(Oc3ccc(NC(=O)Nc4cccc(C(F)(F)F)c4)cc3)c(C)nc2cc1OCCN(C)C` has a growth of 97.3%. Compound `CCOC(=O)C1=C(C)Nc2nc3ccccc3n2C1c1ccccc1` (stereo not given) has a growth of 73.7%. `Cc1cccc(NC(c2cc3cccc4ccc5cccc2c5c43)c2nnnn2C(C)(C)C)c1C` (stereo not given) showed a growth of 90.4%. With `O=C(Nc1cc(Cl)cc(Cl)c1)Nc1ccc2oc(=O)ccc2c1` the growth was 4.26% (active). In the case of `O=C1NC(=O)c2c1c1c3ccccc3ccc1c1[nH]c3ccccc3c21`, the growth was -2.53% (active). For `C#C[C@]1(O)CC[C@H]2[C@@H]3CC=C4c5sc(C6CC6)nc5CC[C@]4(C)[C@H]3CC[C@@]21C`, the growth was 91.4%. For `CC[C@H](C)[C@H]1NC(=O)[C@@H]([C@H](O)C(C)C)NC(=O)[C@@H](C)N(C)C(=O)[C@H](C)N(C)C(=O)[C@H](CC(C)C)NC(=O)[C@H](CC(C)C)N(C)C(=O)[C@H](C)N(C)C1=O`, the growth was 5.95% (active). With `COc1cc(/C=N/n2cnc3oc(-c4ccccc4)cc3c2=N)cc(CN2CCCCC2)c1O` the growth was -97.7% (active). With `COc1ccc(CN2C(=O)/C(=C/c3nc(CO)cs3)SC2=S)cc1` the growth was 99.6%. Compound `Cc1cc(F)cc(NS(=O)(=O)c2ccc(-c3cnc(C4CC4)o3)cc2)c1` has a growth of 44.4%. `O=C1NC(=O)/C(=C/c2ccc(OCc3cc4ccccc4nc3Cl)cc2)S1` showed a growth of 92.8%. In the case of `CCC(C)[C@H]1OC(=O)[C@H](C(C)C)N(C)C(=O)[C@@H](C(C)C)OC(=O)[C@H](C(C)C)N(C)C(=O)[C@@H](C(C)CC)OC(=O)[C@H](C(C)C)N(C)C1=O` (stereo not given in full), the growth was 7.98% (active). With `N/C(=N\OC(=O)CSc1nc2ccccc2s1)c1ccc2ccccc2c1` the growth was 91%. For `CS(=O)(=O)c1ccc2c(c1)c1c(n2S(=O)(=O)c2ccc(Cl)cc2)CCCC1`, the growth was 46.9%. With `Cn1cc(-c2nn3cc(-c4cccnc4)nc3s2)c2cc(F)ccc21` the growth was 83.8%. `CN1CCN(c2nc(-c3csc(-c4ccncc4)n3)cc3ccccc23)CC1` was tested, and the growth was 54.7%. In the case of `C#C[C@]1(O)CC[C@H]2[C@@H]3CC=C4c5sc(C6CCOCC6)nc5CC[C@]4(C)[C@H]3CC[C@@]21C`, the growth was 88.2%. Compound `CC[C@@](C)(NC(=O)C(C)(C)NC(=O)[C@@H](NC(=O)[C@@H]1CCCN1C(=O)C(C)(C)NC(=O)[C@H](CC(C)C)NC(=O)CNC(=O)C(C)(C)NC(=O)[C@@H](NC(=O)C(C)(C)NC(=O)[C@H](CCC(N)=O)NC(=O)[C@H](C)NC(=O)C(C)(C)NC(=O)[C@H](C)NC(=O)C(C)(C)NC(=O)[C@H](C)NC(=O)C(C)(C)NC(C)=O)C(C)C)C(C)C)C(=O)N[C@@H](CCC(N)=O)C(=O)N[C@@H](CCC(N)=O)C(=O)N[C@H](CO)CC1CCCCC1` has a growth of 107% [5 µM]. `CSc1nccc(-c2c(-c3ccc(F)c(OCc4ccc(F)cc4)c3)nc3sccn23)n1` gave a growth of 43.8%. Compound `Nc1c(C(=O)c2ccccc2)sc2nc(-c3cnccn3)cc(-c3cccs3)c12` has a growth of 98.3%. `Oc1ccc(CSc2nnc(-c3cnccn3)o2)c2cccnc12` was tested, and the growth was 0.457% (active). `O=C1[C@@H]2Cc3c([nH]c4ccccc34)[C@H](c3c(Cl)cccc3Cl)N2C(=O)CN1C1CCN(Cc2c(F)cccc2F)CC1` was tested, and the growth was 81.6%. In the case of `CC[C@@](C)(NC(=O)C(C)(C)NC(=O)[C@@H](NC(=O)[C@@H]1CCCN1C(=O)C(C)(C)NC(=O)[C@H](CC(C)C)NC(=O)CNC(=O)C(C)(C)NC(=O)[C@@H](NC(=O)C(C)(C)NC(=O)[C@H](CCC(N)=O)NC(=O)[C@H](C)NC(=O)C(C)(C)NC(=O)[C@H](C)NC(=O)C(C)(C)NC(=O)[C@@H]1CCCN1C(=O)C(C)(C)NC(C)=O)C(C)C)C(C)C)C(=O)N[C@@H](CCC(N)=O)C(=O)N[C@@H](CCC(N)=O)C(=O)N[C@H](CO)Cc1ccccc1`, the growth was 107% [4.25 µM]. `Cn1c2ccccc2c2c3c(c4c5ccc(Br)cc5oc4c21)C(=O)N(O)C3=O` gave a growth of 69.5%. Work on `CCc1ccc(NC(=O)N[C@@H](Cc2cc(F)cc(F)c2)C(=O)N[C@@H]2C(=O)N3CCC[C@H]3C(=O)N3CCO[C@H](C)[C@H]3C(=O)N[C@@H](CO)C(=O)N3C[C@H](C)C[C@H]3C(=O)O[C@H]2C)c(F)c1` yielded a growth of 34.7%. In the case of `C#C[C@]1(O)CC[C@H]2[C@@H]3CC=C4c5sc(-c6cccc(F)c6)nc5CC[C@]4(C)[C@H]3CC[C@@]21C`, the growth was 85.4%.
